The text below walks through data of PubChem BioAssay (NCATS).

Common to all, as to assay: Confirmatory Screen for Target Class Profiling of Small Molecule Inhibitors of Methyltransferases (AID 1745852); for activity change, negative = inhibition: % is set by controls: 0 for no effect and ±100 for the full control effect
The target in test [1] is Catechol O-methyltransferase (Homo sapiens) (UniProt P21964). Conditions: MTase-Glo luminescence, SAH detection, recombinant enzyme; measured here: COMT max response; stronger effect = lower value.
In test [2] the target is Guanidinoacetate N-methyltransferase (Homo sapiens) (UniProt Q14353). Conditions: MTase-Glo luminescence, SAH detection, recombinant enzyme; activity change, negative = inhibition: at 57.3 µM (top of the series) unless noted; series mostly up to 57.3 µM.
In test [3] the target is Nicotinamide N-methyltransferase (Homo sapiens) (UniProt P40261). Conditions: MTase-Glo luminescence, SAH detection, recombinant enzyme; measured here: NNMT max response; stronger effect = lower value.
Test [4] has as its target Phenylethanolamine N-methyltransferase (Homo sapiens) (UniProt P11086). Conditions: MTase-Glo luminescence, SAH detection, recombinant enzyme; measured here: PNMT max response; stronger effect = lower value.

Activity calls are given as the source filed them. Calls come from the whole dose curve.
Potency is the fitted concentration of half-maximal effect.

Chain of Phenylethanolamine N-methyltransferase (Homo sapiens) (P11086 whole entry, looked up): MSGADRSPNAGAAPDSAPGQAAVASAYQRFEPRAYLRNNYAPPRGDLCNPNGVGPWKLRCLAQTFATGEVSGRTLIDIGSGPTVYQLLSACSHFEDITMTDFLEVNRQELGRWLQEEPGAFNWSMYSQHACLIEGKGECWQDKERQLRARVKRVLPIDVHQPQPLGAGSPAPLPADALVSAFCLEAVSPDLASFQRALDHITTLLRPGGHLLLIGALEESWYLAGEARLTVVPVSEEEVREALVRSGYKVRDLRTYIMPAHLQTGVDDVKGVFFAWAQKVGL
Chain of Catechol O-methyltransferase (Homo sapiens) (P21964 whole entry, looked up): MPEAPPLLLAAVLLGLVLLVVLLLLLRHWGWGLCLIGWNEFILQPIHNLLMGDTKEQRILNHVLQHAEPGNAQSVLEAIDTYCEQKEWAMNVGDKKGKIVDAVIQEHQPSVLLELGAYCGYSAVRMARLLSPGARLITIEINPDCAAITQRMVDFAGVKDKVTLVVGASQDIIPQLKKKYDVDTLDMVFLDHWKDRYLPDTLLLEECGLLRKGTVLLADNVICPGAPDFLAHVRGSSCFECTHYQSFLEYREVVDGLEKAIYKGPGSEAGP
Chain of Nicotinamide N-methyltransferase (Homo sapiens) (P40261 whole entry, looked up): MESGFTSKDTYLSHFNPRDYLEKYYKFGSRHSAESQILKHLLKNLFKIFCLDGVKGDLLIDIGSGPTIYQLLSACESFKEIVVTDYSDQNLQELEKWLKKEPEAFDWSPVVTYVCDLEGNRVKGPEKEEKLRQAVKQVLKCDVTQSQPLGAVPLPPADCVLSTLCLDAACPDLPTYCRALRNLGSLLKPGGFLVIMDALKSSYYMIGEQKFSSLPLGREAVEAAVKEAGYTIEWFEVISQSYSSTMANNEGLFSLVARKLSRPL

Take `FC(F)(F)c1cccc(-c2nccn3c(C4CN(Cc5ccc6cn[nH]c6c5)C4)ncc23)c1`: the activity in test [1] was 0.457%; in test [3] it was -12.8%; in test [4], -2.02%. The activity change, negative = inhibition in test [2] was found to be 4.1%.
For the compound `COc1ccc(-c2nc3ccccc3[nH]2)cc1`, the activity is -76.2% in test [1], -74.3% in test [3] and -79.7% in test [4]. In test [2], the Potency was 15.2 µM (active).
Regarding `Cc1ccc(C(=O)O)c2c1N[C@H](c1cccc(Cl)c1)C1CC=CC21` (stereo not given in full), the values for the activity in test [1], in test [3] and in test [4] were 2.41%, 3.29% and 2.81%, respectively. In addition, the Potency result in test [2] was “inactive”.
On the same counts, the results for `CCCCN(C)C(=O)c1c(C)sc2ccn(CCC)c(=O)c12` are -45.9%, -28.7%, -13.5% and 12.1 µM (active).
On to `CCN(CC)c1cc(CCC(=O)N2CCN(c3cccc(OC)c3)CC2)ccn1`, for which the activity was -2.67% in test [1], 1.73% in test [3] and -3.99% in test [4]. The activity change, negative = inhibition in test [2] worked out at 5.52%.
On the same counts, the results for `CCCC1c2cccn2CCN1C(=O)Nc1cccc(Cl)c1C` (stereo not given) are -7.65%, -16%, -8.29% and -4.33%.
As for `CC[C@H](C)NC(=O)c1sc(=S)n2c1[nH]c(=O)c1cc(Cl)ccc12`, the figures for the activity in test [1], in test [3] and in test [4] were -75.3%, -78.5% and -77%, respectively. Also, the Potency in test [2] was 24.1 µM (active).
For `Cc1cc2c(cc3n2CC(C)(C(=O)NC2CCCCCCC2)N(Cc2ccco2)C3=O)o1` (stereo not given), the results for the activity in test [1], in test [3] and in test [4] were -1.76%, -37.5% and -6.55%, respectively. Moreover, the activity change, negative = inhibition in test [2] came to 0%.
`Cc1ccc2c(c1)c(-n1cccc1)c1n2CC(C)(C(=O)NCCC(C)C)N(Cc2cccnc2)C1=O` (stereo not given): the activity was 4.4% in test [1], -51.8% in test [3] and 0% in test [4]. The activity change, negative = inhibition in test [2] was 0%.
For the compound `CC1CCCCN1CCCNC(=O)Cn1ccc2cc(S(=O)(=O)N3CCCCC3)ccc21` (stereo not given), the activity was 1.36% in test [1], 0.0396% in test [3] and -0.622% in test [4]. Also, the activity change, negative = inhibition in test [2] is 0%.
On the same counts, the results for `c1ccc(CN2CCc3c(sc4ncnc(N5CCOCC5)c34)C2)cc1` are -7.7%, -44.8%, -7.28% and -10.8%.
As to `COc1cc2c(cc1O)NC(=O)CC2c1cn[nH]c1-c1cc(C)ccc1C` (stereo not given), the figures for the activity in test [1], in test [3] and in test [4] were -13.7%, -6.25% and -21.7%, respectively. For the same compound, the activity change, negative = inhibition in test [2] was 2.11%.
On the same counts, the results for `O=C(c1ccc(C2CCCNC2)cc1)N1CCN(c2ccncc2)CC1` (stereo not given) are 3.41%, -3.55%, 3.06% and 2.03%.
On the same counts, the results for `CN1CCC(N2C[C@@H]3C[C@H]2C(=O)N(CC2CC2)c2ccccc2O3)CC1` are 4.01%, -1.59%, 3.64% and 2.68% [at 85.7 µM].
For `COc1cccc(Nc2cc3c(cn2)CN(Cc2cccnc2)CCN3)c1` the same measures were 1.92%, -7.33%, -8.41% and 2.65% [at 85.7 µM].
On to `CCCC1c2cccn2CCN1C(=O)NC1(CC(=O)OCC)CCCCC1` (stereo not given), for which the activity in test [1] is -3.29%; in test [3], -5.96%; in test [4], -9.82%. Besides, the activity change, negative = inhibition in test [2] was -0.613%.
On the same counts, the results for `CCc1ccc(N2C(=O)c3cc4sccc4n3CC2(C)C(=O)NC2CCCCCC2)cc1` (stereo not given) are -4.01%, -5.2%, -7.25% and 0.902%.
Turning to `COC1CCN(c2cc(-c3ccsc3)nc3c(C)noc23)CC1`, the values for the activity in test [1], in test [3] and in test [4] were -4.15%, -17% and -10.4%, respectively. Also, the activity change, negative = inhibition in test [2] was -0.422% [at 85.7 µM].
For `O=C(NCCCN1CCc2ccccc2C1)C1CCc2ncc(-c3ccc(F)cc3)n2C1` (stereo not given) the same measures were -4.39%, 3.39%, -4.05% and -6.35%.
Take `COc1ccc(CCN2C(=O)c3cc4occc4n3CC2(C)C(=O)NC2CCCCC2)cc1OC` (stereo not given): the activity in test [1] is 2.48%; in test [3], -47.9%; in test [4], 1.36%. Further, in test [2], the activity change, negative = inhibition worked out at 0%.
On the same counts, the results for `O=C(NCc1ccc(Cl)cc1)c1ccc2c(=O)nc3c(-c4ccccc4F)n[nH]n3c2c1` are -4.08%, -14.9%, -19.4% and -1.1%.
On the same counts, the results for `CCN(CC)CCCNC(=O)CCc1nnc2n(Cc3ccc(F)cc3)c(=O)c3ccccc3n12` are 2.05%, -4.75%, 1.85% and 0%.
In the case of `COc1ccc(-c2cc(-c3cnn(C)c3)cn3cncc23)cn1`, the values for the activity in test [1], in test [3] and in test [4] were -23.7%, -36.8% and -7.46%, respectively. Further, the activity change, negative = inhibition in test [2] was -6.32% [at 85.7 µM].
Consider `FC(F)(F)c1ccnc(N2CC[C@H](c3nnc(-c4ccncc4)o3)C2)n1`, for which the activity was 2.16% in test [1], -59.3% in test [3] and 3.21% in test [4]. Besides, the activity change, negative = inhibition in test [2] was 0.304% [at 85.7 µM].
Turning to `Cc1ccc(C(=O)O)c2c1N[C@@H](c1ccc(Cl)cc1)[C@H]1CC=C[C@@H]21`, the activity in test [1] was 2.12%; in test [3], 0.978%; in test [4], 2.78%. Also, in test [2], the activity change, negative = inhibition is 0.676%.
On the same counts, the results for `COc1cccc(Nc2ccnc(-c3nnc(C)n3C3CCCCC3)c2)c1` are 7.43%, -22.9%, 8.64% and 17.8% [at 85.7 µM].
For `O=C(Nc1ccccc1)c1cnc2c(c1)N(C(=O)Cc1ccc(O)cc1)CCC2` the same measures were -2.13%, -4.08%, -3.63% and -4.86% [at 85.7 µM].
`CCCC1c2cccn2CCN1C(=O)Nc1ccccc1Cl` (stereo not given): the activity in test [1] was 2%; in test [3], -4.51%; in test [4], 1.09%. For the same compound, the Potency result in test [2] is “inactive”.
On the same counts, the results for `Cc1ccc2c(c1)c(=O)[nH]c1c(C(=O)NCc3ccc4c(c3)OCO4)sc(=S)n12` are -32.7%, -60.7%, -35.6% and 17.1 µM (active).
With `N#Cc1cnc(N2CC3CCC(C2)N3CC(F)(F)F)s1`, the figures for the activity in test [1], in test [3] and in test [4] were -0.326%, -7.9% and -0.128%, respectively. In addition, in test [2], the activity change, negative = inhibition is -4.72% [at 85.7 µM].
